According to paper PMC4336329 (PLoS ONE, 2015):
Screen size: about 310,000 compounds; about 14,000 (4.5%) showed an effect of 50% or more. The effect is printed as a negative number. Many of the other results were omitted from the sample, so strong results are more common in it than they were.

These compounds were tested against human ether-à-go-go-related gene (hERG) potassium channel (human, UniProt Q12809) (assay: primary screen, population patch clamp on CHO cells stably expressing hERG; higher = less effect of the substance).
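Note: peak tail current of the secondary pulse compared with the same well before compound.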

Sequence of human ether-à-go-go-related gene (hERG) potassium channel (Q12809 whole entry, looked up): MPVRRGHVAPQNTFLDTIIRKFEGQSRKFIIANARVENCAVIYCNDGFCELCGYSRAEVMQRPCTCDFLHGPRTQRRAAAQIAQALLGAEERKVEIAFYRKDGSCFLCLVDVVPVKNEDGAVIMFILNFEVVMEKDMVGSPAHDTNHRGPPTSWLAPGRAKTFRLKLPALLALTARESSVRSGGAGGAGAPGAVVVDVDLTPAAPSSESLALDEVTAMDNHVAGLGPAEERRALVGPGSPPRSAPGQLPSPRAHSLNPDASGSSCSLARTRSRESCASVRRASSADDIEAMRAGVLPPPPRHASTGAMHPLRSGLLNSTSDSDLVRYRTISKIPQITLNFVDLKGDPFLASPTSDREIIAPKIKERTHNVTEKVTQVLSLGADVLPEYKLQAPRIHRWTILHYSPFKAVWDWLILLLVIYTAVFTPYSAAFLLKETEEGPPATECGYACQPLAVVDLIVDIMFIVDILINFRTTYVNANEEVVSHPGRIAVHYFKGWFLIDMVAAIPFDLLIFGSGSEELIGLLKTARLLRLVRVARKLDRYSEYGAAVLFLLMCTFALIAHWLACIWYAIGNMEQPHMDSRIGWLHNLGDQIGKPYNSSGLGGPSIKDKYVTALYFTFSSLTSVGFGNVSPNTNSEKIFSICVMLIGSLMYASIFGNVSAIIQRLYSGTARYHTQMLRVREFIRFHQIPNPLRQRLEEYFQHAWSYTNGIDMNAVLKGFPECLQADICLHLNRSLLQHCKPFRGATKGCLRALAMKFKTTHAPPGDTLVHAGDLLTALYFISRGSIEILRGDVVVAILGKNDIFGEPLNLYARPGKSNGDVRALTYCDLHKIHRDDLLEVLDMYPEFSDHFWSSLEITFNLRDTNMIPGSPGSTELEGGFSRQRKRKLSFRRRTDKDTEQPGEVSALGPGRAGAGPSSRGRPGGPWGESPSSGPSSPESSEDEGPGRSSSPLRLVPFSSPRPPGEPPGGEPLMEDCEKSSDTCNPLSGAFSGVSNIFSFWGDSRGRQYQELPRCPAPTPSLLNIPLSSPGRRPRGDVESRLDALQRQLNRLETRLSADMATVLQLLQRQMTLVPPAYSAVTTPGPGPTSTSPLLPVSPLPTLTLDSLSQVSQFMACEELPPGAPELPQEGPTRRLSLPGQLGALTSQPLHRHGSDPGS

| SMILES | hERG current change (%, negative = inhibition) at 10uM |
| --- | --- |
| N#CCCN(C(=O)COC(=O)CNC(=O)C12CC3CC(CC(C3)C1)C2)c1ccccc1 | -23.5% |
| Cc1cc(C)c(NC(=O)CNC(=O)c2ccc(-n3cncn3)c([N+](=O)[O-])c2)c(C)c1 | -12.8% |
| OCC1(Cc2cccc(Cl)c2)CCCN(Cc2ccc3cc(F)ccc3n2)C1 (centres unmarked) | -23.8% |
| CCOc1ccc(CN2CCC(C(=O)Nc3cccc(-c4ccn[nH]4)c3)CC2)cc1Cl | -62.3% |
| NC(=O)CSc1nnc(-c2cnccn2)n1Cc1ccco1 | 7.06% |
| COc1cc(-c2nc(CCNC(=O)c3ccco3)cs2)cc(OC)c1OC | -24.7% |
| COC(=O)c1ccc2c(=O)n(CCCCCC(=O)NCc3ccc4c(c3)OCO4)c(=O)[nH]c2c1 | -31.7% |
| Cc1nn(Cc2ccccc2)c(C)c1NC(=O)c1cccs1 | 14% |
| COC(=O)/C(=C\c1cc(OC)c(OC)c(OC)c1)c1nc2ccccc2[nH]1.Cl | 19% |
| Cc1cc(C(=O)NNC(=O)c2ccc(C)s2)c(C)o1 | 3.91% |
| C=CCn1c2ccccc2c2nnc(SCC(=O)Nc3cc(C)on3)nc21 | -8.39% |
| CC(NC(=O)CSc1nnc(CC(=O)Nc2ccc(Cl)c(Cl)c2)n1C)c1ccccc1 (centres unmarked) | 4.55% |
| O=C(NCN1C(=O)C2C3C=CC(C3)C2C1=O)OC1CCCCC1 (centres unmarked) | 4.17% |
| CCCCn1c(O)c(C(CC)=NCCN2CCCCC2)c(=O)[nH]c1=O | -53.6% |
| COc1ccc(Nc2cc(C)nc(N3CCOCC3)n2)cc1 | -12.2% |
| CCN1CCCC1CN(Cc1cc2ccc(C)cc2[nH]c1=O)C(=S)Nc1ccc(OC)cc1OC (centres unmarked) | -74.5% |
| Cn1nnnc1SCc1nc2scc(-c3ccccc3)c2c(=O)[nH]1 | -3.59% |
| Cc1ccc(NC(=O)NCCCN2CCOCC2)cc1 | 4.63% |
| COc1ccc(C(=O)NC(=S)Nc2ccc3[nH]c(=O)[nH]c3c2)cc1 | 15.5% |
| COc1ccc(CCN(C)CC(=O)Nc2c(C)cc(C)cc2C)cc1OC.Cl | 4.26% |
| O=C1CCC(C(=O)Nc2ccc(Cl)cc2)N1 (centres unmarked) | 28% |
| COc1ccc(C(CNC(=O)C(CC(C)C)NS(=O)(=O)c2ccc(C)cc2)N2CCOCC2)cc1 (centres unmarked) | -3.25% |

| SMILES | hERG current change (%, negative = inhibition) at 10uM |
| --- | --- |
| COc1ccc(S(=O)(=O)N(C)c2ccc(C(=O)NCc3ccco3)cc2)cc1OC | -9.43% |
| O=C(N[C@@H](c1ccccc1)[C@@H]1C[C@H]1C(=O)O)OCc1ccccc1 | 15.1% |
| COc1ccc(Nc2nc(NC(C)(C)C)nc(N3CCOCC3)n2)c(OC)c1 | -25.3% |
| COC(=O)c1ccc(NC(=O)CSc2nc(N)c(NC(=O)c3ccc(Br)o3)c(=O)[nH]2)cc1 | 20.8% |
| CC1(C)CC(=O)C=C(Nc2cc(-c3ccccc3)[nH]n2)C1 | -11.2% |
| Cc1nn(CC(=O)N2CCN(c3ccccc3)CC2)c(C)c1[N+](=O)[O-] | -9.49% |
| COc1ccc2c(c1)[nH]c1c(Cl)ncnc12 | 3.14% |
| COCCCn1c(C23CC4CC(CC(C4)C2)C3)n[nH]c1=S | -5.2% |
| COc1ccc(Cn2nnnc2C(c2cc3cc(C)ccc3[nH]c2=O)N2CCN(C)CC2)cc1 (centres unmarked) | -24.4% |
| COCCC(=O)N1CCC(Oc2ccc(C(=O)NCc3ccon3)cc2)CC1 | 3.38% |
| O=[N+]([O-])c1cccc(-c2ccc(SCc3cccnc3)nn2)c1 | -55% |
| CC(C)[C@H](CN(N=O)[C@@H](Cc1ccccc1)CN(C)N=O)N(CCc1ccccc1)N=O.[Na+] | -0.676% |
| O=C1CC(C(=O)N2CCc3ccccc32)CN1c1ccc(F)cc1 (centres unmarked) | -55.3% |
| CCCc1cc(N2CCCC(C(=O)NCc3ccc4c(c3)OCO4)C2)n2ncnc2n1 (centres unmarked) | -78.4% |
| CCc1ccc(NC2=NCCCS2)cc1 | -9.94% |
| Cc1cc(C)n2nc(SCc3nnc(SCc4ccccc4C)s3)nc2n1 | -64.9% |
| O=C(Cn1cnc2cc([N+](=O)[O-])ccc2c1=O)Nc1cccc2ccccc12 | -5.73% |
| CCC1Oc2ccc(C)cc2N(CC(=O)NCCCN2CCCC2)C1=O (centres unmarked) | -34.7% |
| COc1ccc(OCC(O)CNCc2ccco2)cc1 (centres unmarked) | 1.32% |
| Cc1c(C(=O)NCCSCc2ccc(F)cc2)cnn1-c1ccc(Cl)cc1 | -34.6% |
| CCOC(=O)C1CCCN(CCSc2ccc(C)cc2)C1.Cl (centres unmarked) | -28.3% |
| Cc1cc(C(=O)N2CCN(c3ccc(C(F)(F)F)cn3)CC2)c(C)o1 | -21.4% |
